In PubChem BioAssay (NCI):
About 83,000 compounds went through this panel and 20% of them were active in at least one assay; those are over-represented in the sample as a whole.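 Treatment: one concentration, 48 hours, 96-well format. Scoring: percent growth, with anything below 10 considered active.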 The source made the active and inactive calls.

Assays:
Assay in all cases: NCI-60 one-dose screen, 48 h (100 = growth as untreated, 0 = no growth, -100 = all killed)
Settings in all cases: 10 µM unless noted
NCI-H23 lung = tested on: NCI-H23 lung
NCI-H226 lung = tested on: NCI-H226 lung
NCI-H322M lung = tested on: NCI-H322M lung
HOP-62 NSCLC = tested on: HOP-62 NSCLC
NCI-H460 lung = tested on: NCI-H460 lung
HOP-92 NSCLC = tested on: HOP-92 NSCLC
NCI-H522 lung = tested on: NCI-H522 lung
A549/ATCC NSCLC = tested on: A549/ATCC NSCLC
786-0 renal = tested on: 786-0 renal
COLO 205 colon = tested on: COLO 205 colon

Structure (SMILES)	growth (NCI-H23 lung)	growth (NCI-H226 lung)	growth (NCI-H322M lung)	growth (HOP-62 NSCLC)	growth (NCI-H460 lung)	growth (HOP-92 NSCLC)	growth (NCI-H522 lung)	growth (A549/ATCC NSCLC)	growth (786-0 renal)	growth (COLO 205 colon)
c1ccc2[nH]c(-c3ccc(-c4nccc5c4[nH]c4ccccc45)cc3)nc2c1	69.1% (inactive)	77.4% (inactive)	58.7% (inactive)	86.1% (inactive)	42.9% (inactive)	92.4% (inactive)	27.3% (inactive)	45.7% (inactive)	2.97% (active)	44.9% (inactive)
CCn1c2ccccc2c2cc(C(O)c3cccc4ncccc34)ccc21 (stereo not given)	-42.3% (active)	23.7% (inactive)	34.8% (inactive)	32.8% (inactive)	10.1% (inactive)	29.3% (inactive)	8.82% (active)	20.7% (inactive)	6.42% (active)	-33.9% (active)
Oc1ccc(Cc2ccc(O)c3ncccc23)c2cccnc12	9.78% (active)	12.1% (inactive)	9.39% (active)	-2.91% (active)	7.23% (active)	-25.9% (active)	-10.8% (active)	7.38% (active)	19% (inactive)	71% (inactive)
COc1ccc(-c2cc(-c3ccc(N(C)C)cc3)nc(NC(=O)c3cccnc3)n2)cc1	105% (inactive)	98.8% (inactive)	93% (inactive)	100% (inactive)	96.1% (inactive)	124% (inactive)	93% (inactive)	105% (inactive)	103% (inactive)	104% (inactive)
Cc1cc(=O)oc2cc(Oc3nc(-c4ccccc4)cn4c(-c5ccccc5)cnc34)ccc12	62.4% (inactive)	44.6% (inactive)	86% (inactive)	68.7% (inactive)	64% (inactive)	22.4% (inactive)	47.1% (inactive)	56.1% (inactive)	67.3% (inactive)	70.5% (inactive)
O=C(OCC(O)(CO)C(=O)NC12CC3CC(CC(C3)C1)C2)c1ccc(Cl)cc1 (stereo not given)	97.6% (inactive)	89.1% (inactive)	103% (inactive)	103% (inactive)	105% (inactive)	101% (inactive)	88.2% (inactive)	91.4% (inactive)	99.4% (inactive)	102% (inactive)
CCOC(=O)c1c(NC(=S)Nc2ccc([N+](=O)[O-])cc2)sc2c1CCCCC2	69.4% (inactive)	70.8% (inactive)	83.5% (inactive)	102% (inactive)	69.7% (inactive)	0.0405% (active)	58.7% (inactive)	84.4% (inactive)	92.9% (inactive)	105% (inactive)
Cc1cc(N2CCOCC2)nc(N(CCCNc2ccnc3cc(Cl)ccc23)Cc2ccc3c(c2)OCO3)n1	13.5% (inactive)	13.8% (inactive)	21.4% (inactive)	-17.6% (active)	-11.5% (active)	-25.8% (active)	-66.4% (active)	2.51% (active)	-79% (active)	-58.5% (active)
O=C(Cn1cc(CSc2nc3ccccc3o2)nn1)Nc1ccc([N+](=O)[O-])cc1	97.8% (inactive)	99.4% (inactive)	102% (inactive)	83.7% (inactive)	98.5% (inactive)	95.2% (inactive)	78.5% (inactive)	101% (inactive)	99.1% (inactive)	110% (inactive)
COc1ccc(C2=C/C(=C\c3ccccc3O)C(=O)N2Cc2ccccc2)cc1	85.9% (inactive)	94.9% (inactive)	77.8% (inactive)	89.7% (inactive)	90% (inactive)	64.6% (inactive)	51.3% (inactive)	74% (inactive)	90% (inactive)	102% (inactive)
O=C1c2c(c3c4cc(F)ccc4oc3c3[nH]c4ccccc4c23)C(=O)N1O	23.4% (inactive)	59.3% (inactive)	57.7% (inactive)	24.2% (inactive)	5.01% (active)	48.8% (inactive)	30.5% (inactive)	54.2% (inactive)	47.6% (inactive)	57.7% (inactive)
N#C/C(Sc1nc2sc3c(c2c(=O)n1Cc1ccccc1)CCCC3)=C1/SC=C(c2ccc(Cl)cc2)N1c1ccccc1	86.6% (inactive)	106% (inactive)	84.5% (inactive)	78.8% (inactive)	90.6% (inactive)	68.6% (inactive)	89.7% (inactive)	100% (inactive)	87.4% (inactive)	104% (inactive)
Clc1ccc2c(NCCCn3cnc4c(N5CCCC5)nc(Cl)nc43)ccnc2c1	98.7% (inactive)	102% (inactive)	92.7% (inactive)	91.5% (inactive)	107% (inactive)	107% (inactive)	91.5% (inactive)	96.5% (inactive)	96.4% (inactive)	88.2% (inactive)
C#CC(F)(F)[C@]1(O)CCC2C3CCC4=CC(=O)CCC4=C3[C@@H](c3ccc(N(C)C)cc3)C[C@@]21C (stereo not given in full)	96.5% (inactive)	98.5% (inactive)	92.8% (inactive)	90.6% (inactive)	93.4% (inactive)	67.8% (inactive)	64.7% (inactive)	64.8% (inactive)	69% (inactive)	101% (inactive)
